Assay outcomes as filed in PubChem.
KB-V1 cytotox: KB-V1 MDR subline cytotoxicity; Potency, µM (series often up to 46.1 µM), usual class: cytotoxic; AID 1347076; 400,000 tested, 3.4% active; KB-V1 MDR cells viability, CellTiter-Glo, 72 h; note: % is set by controls: 0 for no effect and ±100 for the full control effect; nearly all actives have a fitted effect of over 60% in size
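Cells of the MDR subline KB-V1 are plated, dosed with compound at multiple concentrations, and incubated 72 h at 37 degrees C; CellTiter-Glo is then added and luminescence read after 10 min.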
KB-3-1 tox: kills parental KB-3-1 adenocarcinoma cells; KB-3-1 viability, CellTiter-Glo ATP luminescence, 72 h; Potency, µM (highest dose often 46.1 µM), hits mostly cytotoxic; AID 1347075; 400,000 tested, 1.4% active; note: % is set by controls: 0 for no effect and ±100 for the full control effect; nearly all actives have a fitted effect of over 60% in size
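Multi-concentration cytotoxicity screen in KB-3-1 cells grown in DMEM lacking phenol red with 10% FBS. After 72 h at 37 °C with compound, ATP-dependent luminescence was recorded.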
MCF10A rereplic: DNA re-replication induction in MCF 10a cells. Potency, µM (highest dose often 46.1 µM), for inactives: at the top dose activity, positive = re-replication, usual class: activators. MCF 10A DNA re-replication, Hoechst nuclear intensity, 48 h. 350,000 tested, 2.9% active. AID 624296; note: % of control where 0% means no effect; nearly all actives have a fitted effect of over 50% in size
HT1080-NT tox: kills 2HG-producing HT-1080-NT fibrosarcoma cells; HT-1080-NT fibrosarcoma viability, CellTiter-Glo ATP luminescence, 48 h; Potency, µM (titrated, usually from 46.1 µM), for the others: top-dose activity, negative = less viability, usual class: cytotoxic; 360,000 tested, 1.6% active;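 note: NT is the 2HG producing partner of a matched IDH1 knockdown line; 0% = DMSO-treated cells and -100% = media-only wells without cells; nearly all actives have a fitted effect of over 55% in size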
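HT-1080-NT fibrosarcoma cells (2HG-overproducing), 750 cells/well in RPMI with 5% FBS, dosed after 2 h and incubated 48 h at 37C. CellTiter-Glo luminescence normalized to DMSO and no-cell wells; concentration-response curves fitted and classed.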
HT1080 IDH1KD tx: kills HT-1080 cells with IDH1 knockdown; HT-1080 IDH1 knockdown viability, ATP luminescence, 48 h; Potency, µM (titrated, usually from 46.1 µM), without a hit: top-dose activity, negative = toxicity, hits mostly cytotoxic; 360,000 tested, 2% active; AID 686971;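 note: 0% = DMSO wells and -100% = cell-free medium wells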
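Using the IDH1-knockdown HT-1080 line run in the same batch and compound series as the NT line, viability after 48 h at 37 °C was determined by CellTiter-Glo luminescence and expressed as % activity.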
SW480 rerep: DNA re-replication induction in SW480 cells. 340,000 tested, 1.8% active. SW480 DNA re-replication, Hoechst DNA content imaging, 48 h. Potency, µM (top dose mostly 46.1 µM), for the others: at the top dose re-replication activation, hits mostly activators. AID 624297; note: % of control where 0% means no effect; nearly all actives have a fitted effect of over 55% in size
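Quantitative HTS format with DMSO vehicle controls; 48 hr drug incubation at 37 C, then 40 min Hoechst staining and scanning imager measurement at 405 nm excitation.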
* = called active by the depositor; i = inactive; ? = inconclusive; / = not tested or not shown; ! = not active in a repeat; [ ] = remark or other dose. Sampled rows, rich in hits. Any-hit rate of the full collection: about 7.9%. Calls come from the whole dose curve; as a rule, active = well fitted curve in the direction sought with a large enough effect; inconclusive = small, poorly fitted or top-dose-only effect, or another doubt; inactive = no such curve, though single readings can be large; an effect the other way counts as inactive or inconclusive. Potency is the fitted concentration of half-maximal effect.

SMILES	KB-V1 cytotox	KB-3-1 tox	MCF10A rereplic	HT1080-NT tox	HT1080 IDH1KD tx	SW480 rerep
CC(C)OCCCn1c(SCc2cccc(Br)c2)nc2c(sc3ccccc32)c1=O	i	i	/	/	/	/
Cc1ccc(-c2cc(C(F)(F)F)c(C#N)c(SCCC#N)n2)o1	i	i	?	0.7%	8.5%	9.2µM*
CC(=O)NC(c1cc(Cl)c2cccnc2c1O)C1CC1 (stereo not given)	16.4µM*	i	?	/	/	1.3µM*
COc1cccc(C(=O)Oc2ccccc2/C=C\C(=O)c2cc3ccccc3o2)c1	i	?	0.581µM*	18.4µM*	20.6µM*	?
NC1=C([N+](=O)[O-])C(c2ccc3c(c2)OCO3)C2=C(CCCC2=O)O1 (stereo not given)	i	?	-3.7%	-1.7%	9.6%	?
CN(C)CCCNc1nc2cc(-c3cccc(Cl)c3)sc2c(=O)n1C	i	i	/	?	16.4µM*	/
Cc1ccc2nc(Cl)c3cc(C(=O)NCCCN(C)Cc4ccccc4)sc3c2c1	i	i	/	/	/	/
COC(=O)c1c(NC(=O)CN2CCN(c3ncccn3)CC2)sc(C(N)=O)c1C	?	?	-1.8%	-28.3%	?	13.4%
Cc1ccc2[nH]c3c(N4CCOCC4)ncnc3c2c1	i	i	9.7%	-29.4%	?	-6.2%
C=CCOc1nc2c(c(=O)n(C)c(=O)n2C)n1Cc1ccc(Cl)cc1	2.91µM*	?	-8.3%	2.7%	18.3%	-5.7%
c1ccc2c(c1)ncn2CCCCOc1ccc2c(c1)CCC2	?	?	20.6µM*	-3.0%	3.5%	?
Cc1ccc(S(=O)(=O)c2nc(S(=O)(=O)c3ccccc3)sc2N2CCN(CCO)CC2)cc1	?	20.6µM*	17.0%	?	-8.2%	-1.0%
CCN(CC)c1cc(C(F)(F)F)nc(-c2ccccn2)n1	18.4µM*	i	?	?	?	?
CCOc1ccc(OCC)c(NC(=O)CSc2nc3c(c(=O)n(C)c(=O)n3C)n2C(C)C)c1	18.4µM*	?	30.0%	-46.0%	4.1%[9.24 µM]	17.6%
Cc1ccc(C2CC(=O)n3nc(-c4ccc(F)cc4)nc3S2)cc1 (stereo not given)	i	?	/	/	/	/
CCOC(=O)[C@@H](C)N(C(=O)OC(C)(C)C)S(=O)(=O)N(Cc1ccccc1)[C@@H](C(=O)OC)C(C)C	i	i	/	/	/	/
Cc1cc(Nc2nc(Cl)c(Cl)cc2Cl)n(-c2ccccc2)n1	?	11.6µM*	?	?	?	26.4%
COc1ccc(Oc2nc3c(c(=O)n(C)c(=O)n3C)n2Cc2ccccc2Cl)cc1	i	i	/	/	/	/
O=C1CCCC2=C1C1(CCCCC1)N=C(Nc1nc3ccccc3s1)N2	i	i	10.3µM*	16.1%	-2.7%	15.3%
CC(C)Cc1ccc(-c2ccc3nccn3c2)cc1	i	i	/	?	?	/
COc1cc2sc3ccc(-c4ccc(N(C)C)nc4)cc3c(=O)c2cc1OC	i	i	11.4%	10.9%	16.7%	-10.1%
CN1CCCC1CCNc1ccc2c(=O)c3ccccc3oc2c1 (stereo not given)	i	i	18.4µM*	-8.6%	-2.7%	?
Cc1c(Cl)cccc1NC(=O)Cn1nc(C)c2sc3ccccc3c2c1=O	i	i	/	/	/	/
CC(Oc1ccc2c3c(c(=O)oc2c1)CCCC3)C(=O)NCc1cccnc1 (stereo not given)	i	i	-4.4%	0.0%	-3.5%	-7.6%
COc1ccc(/C=C/c2ccnc3ccccc23)c(OC)c1	i	?	/	/	/	/
O=C(Nc1ccc(OCC(F)(F)C(F)F)c(C(F)(F)F)c1)c1ccccc1O	?	?	11.6µM*	16.4µM*	13µM*	?
